# Data: PMC8384837, “Expanding the binding specificity for RNA recognition by a PUF domain”
# Legend:
# Experiment in all cases: yeast three-hybrid, YBZ-1, SC-Leu-His + 0.5 mM 3-AT, 4 days
# Conditions in all cases: tags: N-Gal4 AD-HA kept; label: inside an RPR1-promoter hybrid RNA with tandem MS2 sites; ssRNA
# PUM1 PUF domain R3-RVR = PUM1 PUF domain R3-RVR (Homo sapiens, UniProt Q14671 828-1176, C935R;R936V;Q939R)
# Method in brief: (§1)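 Repeat regions from input (SC-Leu) and selection (SC-Leu-His + 0.5 mM 3-AT) plates were PCR-amplified and Illumina-sequenced after four days of growth. The cells were strain YBZ-1 with a LexA–MS2 coat fusion and a HIS3 reporter, co-expressing Pumilio-1 PUF domain libraries and matching RNA elements from a centromeric plasmid. The interaction score is the log change in variant frequency from input to selection, taken in log2 with a pseudocount of 1 for absent variants.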
# PUM1 PUF domain R7-LPT = PUM1 PUF domain R7-LPT (Homo sapiens, UniProt Q14671 828-1176, S1079L;N1080P;E1083T)
# Method in brief: as §1
# PUM1 PUF domain R5-QGR = PUM1 PUF domain R5-QGR (Homo sapiens, UniProt Q14671 828-1176, C1007Q;R1008G;Q1011R)
# Method in brief: as §1
# PUM1 PUF domain R5-ATR = PUM1 PUF domain R5-ATR (Homo sapiens, UniProt Q14671 828-1176, C1007A;R1008T;Q1011R)
# Method in brief: as §1
# PUM1 PUF domain R5-DMR = PUM1 PUF domain R5-DMR (Homo sapiens, UniProt Q14671 828-1176, C1007D;R1008M;Q1011R)
# Method in brief: as §1
# PUM1 PUF domain R5-KYR = PUM1 PUF domain R5-KYR (Homo sapiens, UniProt Q14671 828-1176, C1007K;R1008Y;Q1011R)
# Method in brief: as §1
# PUM1 PUF domain R8-SYR = PUM1 PUF domain R8-SYR (Homo sapiens, UniProt Q14671 828-1176, N1122S;Q1126R)
# Method in brief: as §1
# PUM1 PUF domain R3-GWD = PUM1 PUF domain R3-GWD (Homo sapiens, UniProt Q14671 828-1176, C935G;R936W;Q939D)
# Method in brief: as §1
# PUM1 PUF domain R6-GWC = molecular target: T1, PUM1 PUF domain R6-GWC (Homo sapiens, UniProt Q14671 828-1176, N1043G;Y1044W;Q1047C)
# T1 sequence: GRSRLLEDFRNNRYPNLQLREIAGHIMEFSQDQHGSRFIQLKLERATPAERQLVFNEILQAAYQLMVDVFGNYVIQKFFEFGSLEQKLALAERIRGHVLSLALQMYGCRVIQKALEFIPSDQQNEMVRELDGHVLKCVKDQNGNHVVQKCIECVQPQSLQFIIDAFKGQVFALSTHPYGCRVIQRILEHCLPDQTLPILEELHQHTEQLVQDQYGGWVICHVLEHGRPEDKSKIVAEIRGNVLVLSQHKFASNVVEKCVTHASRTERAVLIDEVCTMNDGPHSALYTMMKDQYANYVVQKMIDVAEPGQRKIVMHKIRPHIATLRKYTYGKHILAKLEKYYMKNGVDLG
# Method in brief: as §1
# PUM1 PUF domain R3-YFE = PUM1 PUF domain R3-YFE (Homo sapiens, UniProt Q14671 828-1176, C935Y;R936F;Q939E)
# Method in brief: as §1
sequence,measurement,setting,value
GGCUAGAACUAGUGGAUCCCCCGGCGCCCGGCGGCUCGAGCCCGGGUAAGUGUAAUUAGUCUGCAUGCCGCCGGGCGCCAUGCCUGCAGGUCGACUCUAGAAAACAUG,binding signal,PUM1 PUF domain R3-RVR,4.85 log2 enrichment (interaction score)
GGCUAGAACUAGUGGAUCCCCCGGCGCCCGGCGGCUCGAGCCCGGGUAAGUUUAAAUAGUCUGCAUGCCGCCGGGCGCCAUGCCUGCAGGUCGACUCUAGAAAACAUG,binding signal,PUM1 PUF domain R7-LPT,3.22 log2 enrichment (interaction score)
GGCUAGAACUAGUGGAUCCCCCGGCGCCCGGCGGCUCGAGCCCGGGUAAGUGUCAAUAGUCUGCAUGCCGCCGGGCGCCAUGCCUGCAGGUCGACUCUAGAAAACAUG,binding signal,PUM1 PUF domain R5-QGR,3.22 log2 enrichment (interaction score)
same,binding signal,PUM1 PUF domain R5-ATR,3.13 log2 enrichment (interaction score)
same,binding signal,PUM1 PUF domain R5-DMR,3.01 log2 enrichment (interaction score)
same,binding signal,PUM1 PUF domain R5-KYR,2.48 log2 enrichment (interaction score)
GGCUAGAACUAGUGGAUCCCCCGGCGCCCGGCGGCUCGAGCCCGGGUAAGCGUAAAUAGUCUGCAUGCCGCCGGGCGCCAUGCCUGCAGGUCGACUCUAGAAAACAUG,binding signal,PUM1 PUF domain R8-SYR,4.37 log2 enrichment (interaction score)
GGCUAGAACUAGUGGAUCCCCCGGCGCCCGGCGGCUCGAGCCCGGGUAAGUGUAAAUAGUCUGCAUGCCGCCGGGCGCCAUGCCUGCAGGUCGACUCUAGAAAACAUG,binding signal,PUM1 PUF domain R8-SYR,4.42 log2 enrichment (interaction score)
same,binding signal,PUM1 PUF domain R3-GWD,5.07 log2 enrichment (interaction score)
same,binding signal,PUM1 PUF domain R6-GWC,2.76 log2 enrichment (interaction score)
GGCUAGAACUAGUGGAUCCCCCGGCGCCCGGCGGCUCGAGCCCGGGUAAGUGUAAGUAGUCUGCAUGCCGCCGGGCGCCAUGCCUGCAGGUCGACUCUAGAAAACAUG,binding signal,PUM1 PUF domain R3-RVR,1.73 log2 enrichment (interaction score)
same,binding signal,PUM1 PUF domain R3-YFE,5.72 log2 enrichment (interaction score)
